This is a sample that favours compounds with a hit; in the whole collection about 21% have one here.
Shiga toxin inh = Shiga toxin inhibition | Vero cells, Shiga toxin protein synthesis inhibition reporter | inhibition, % at 38.7 µM | 290,000 compounds, 9.2% hits | AID 2315; in the data active = inhibition mostly above about 28%, no sharp cut-off; inactive = mostly below about 43%
AMA1 RON2 block = inhibitors of Plasmodium falciparum AMA1-RON2 interaction. AlphaScreen AMA1-biotinylated RON2 peptide binding. Potency, µM (titrated, usually from 58.2 µM), usual class: inhibitors. 360,000 compounds, 0.2% hits. AID 720542; note: nearly all actives have a fitted effect of over 45% in size
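AMA1 (3D7) with his tag at 25 nM final met compounds first, then biotinylated RON2 peptide at 25 nM; detection used donor plus acceptor beads, 10 µg/mL apiece, read by AlphaScreen after 30 min at room temperature.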
CHX counter = affects cycloheximide protein synthesis inhibition readout, counter-screen; AID 2314; max response, %; cell reporter, cycloheximide protein synthesis inhibition counterscreen; 300,000 compounds, 12% hits; in the data active = max response mostly above about 13%, no sharp cut-off; inactive = mostly below about 14%; note: read at 38.3 µM for the half of the compounds with a filed dose
HCV inh = blocks hepatitis C virus. Huh7.5.1 HCVcc-Cre infection, luciferase reporter, 44 h. Potency, µM (top dose mostly 41.8 µM), usual class: inhibitors. 340,000 compounds, 3.4% hits. AID 651820
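Luciferase read-out (15 sec integration) after a 15 min room-temperature substrate step quantifies HCVcc-Cre infection. Cells, 1,000 per well, had compound added 4 h post-plating, then virus at ~0.5 moi, and were cultured 44 h.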
Pf growth 48h = inhibits P. falciparum growth in the first generation, 48 h; P. falciparum luciferase growth in erythrocytes, 48 h; Potency, µM (highest dose often 28.7 µM), actives largely listed as inhibitors; 310,000 compounds, 5.9% hits; AID 504832
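Cell-based growth assay: transgenic P. falciparum expressing firefly luciferase, cultured in red cells within RPMI 1640 containing 0.5% w/v Albumax, 24 mM bicarbonate and gentamycin. A drop in luciferase activity indicates inhibition.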
Pf growth 96h = inhibits malaria parasite growth, 96 h; P. falciparum luciferase reporter growth, 96 h; Potency, µM (doses to about 28.7 µM), most hits filed as inhibitors; 320,000 compounds, 6.9% hits; AID 504834
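Parasite growth measured via integrated firefly luciferase reporter in P. falciparum. Infected erythrocytes at 2% hematocrit, 0.05% parasitemia final were treated 96 hours at 37 C under 5% CO2, and luminescence was read.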
Numbers stand for hits; – = inactive; ? = inconclusive; · = not tested or not shown; + = active, no number; [ ] = remark or other dose. Unless noted, calls come from the whole dose curve; as a rule, active = well fitted curve in the direction sought with a large enough effect; inconclusive = small, poorly fitted or top-dose-only effect, or another doubt; inactive = no such curve, though single readings can be large; an effect the other way counts as inactive or inconclusive.

SMILES	Shiga toxin inh	AMA1 RON2 block	CHX counter	HCV inh	Pf growth 48h	Pf growth 96h
Clc1ncccc1-c1nnn(-c2ccccc2Br)n1	73	–	34	–	–	–
CN(/C(=N/S(=O)(=O)c1cccs1)c1ccccc1)c1ccccc1	–	–	–	–	–	–
COCCCN(C(=O)Cc1ccc(S(=O)(=O)N2CCOCC2)s1)c1c(N)n(Cc2ccccc2)c(=O)[nH]c1=O	·	–	·	–	·	·
O=C(O)Cc1ccc(N=Nc2c(O)c(C(=O)O)cc3ccccc23)cc1	132.8	?	56.0	–	–	?
COc1ccc(/C=N/NC(=O)c2nnn(-c3nonc3N)c2CN(C)c2ccccc2)cc1	–	–	–	?	–	–
Cc1cccc(-c2cc(C(=O)N3CCCc4ccccc43)c3ccccc3n2)c1	–	–	22.3	–	8.28µM	?
COc1cc2c(cc1OC)C1(Nc3c-2c(C)nn3-c2ccccc2)C(=O)Nc2ccccc21 (stereo not given)	–	–	–	–	·	1.5µM
C[C@H]1CN=C(Nc2ccccc2)N1CC1CCCCCC1	–	–	–	–	?	–
CCn1c(/C=C/c2ccccc2)nc2ccccc2c1=O	–	–	–	?	–	–
CC1(c2ccccc2)NC(=O)N(CC(=O)Nc2ccc(N3CCOCC3)cc2)C1=O (stereo not given)	·	–	·	–	·	·
C=CCn1c(-c2ccc(OC)cc2)nc2nc3ccccc3nc21	–	–	37.0	?	–	·
OC[C@H]1O[C@@H](n2cnc3c(Nc4ccccc4)ncnc32)[C@H](O)[C@@H]1O	108	–	–	–[8.37 µM]	–	–
COc1ccc(C(=O)/C=C/c2cc(OC)c(O)c(OC)c2)c(F)c1	–	–[11.6 µM]	–	12.6µM	–	?
CC(=O)c1cccc(N(CC(=O)Nc2ccc(F)cc2)S(C)(=O)=O)c1	41	–	11	–	–	–
Cc1ccc(NC(=O)Nc2ccon2)cc1Cl	50.2	–	28.1	–	–	–
Cc1nc2cc(NS(=O)(=O)c3ccccc3)ccc2n1C	–	–	–	–	–	?
CCOCCCNC(=S)N1CCCN(c2nc3cc(C)cc(C)c3cc2C#N)CC1	–	–	–	11µM	?	–
Cc1cccc(C)c1NC(=O)c1nc(S(=O)(=O)Cc2ccccc2)ncc1Cl	40	–	16	?	–	?
O=C(N/N=C/c1ccc2c(c1)OCO2)c1cccc(NC(=O)c2ccccc2Cl)c1	47.9	–	–	–	–	–
COc1ccc(C)cc1NC(=O)c1ccc2c(O)c(S(=O)(=O)c3ccccc3)c(=O)[nH]c2c1	–	–	–	–	–	–
CCN(CC)S(=O)(=O)c1ccc(C(=O)N(c2ccc(C)cc2)C2C=CS(=O)(=O)C2)cc1 (stereo not given)	–	–	–	–	–	?
COc1cc(NC(=O)c2ccco2)ccc1NC(=O)c1ccccc1Cl	–	–	13	?	–	·
O=C(COC(=O)C1CC1)NCCc1ccc(Cl)cc1	·	–	·	–	–	–
Cc1cccc(N2CCN(C(=S)c3ccc4c(c3)OCO4)CC2)c1	·	–	·	–	·	·
O=C(NC1CCCCC1)c1cc(-c2ccco2)on1	143	–	36	–	–	12µM
SMILES	Shiga toxin inh	AMA1 RON2 block	CHX counter	HCV inh	Pf growth 48h	Pf growth 96h
c1ccc(COc2ccc(OCCCNC3CCCC3)cc2)cc1	–	–	24.9	?	?	·
O=C(Nc1ccc(F)cc1)Nc1nnc(-c2ccccc2)o1	–	–	–	–	–	–
C=CCn1c(SCc2ccc(C#N)cc2)nnc1-c1ccc(C)cc1	–	–	–	–	?	12µM
Cc1ccc(-c2cc(C(=O)N/N=C/c3c(C)nn(-c4ccccc4)c3C)[nH]n2)cc1	–	·	–	?	12µM	6.6µM
CC1c2cc3c(cc2CCN1C(=O)c1cccc(F)c1)OCCCO3 (stereo not given)	–	–	–	?	–	?
COc1cc(C(=O)Nc2cc(-c3ccccc3)[nH]n2)cc(OC)c1OC	–	–	–	–	11.7µM	–
CCCC(=O)NC(c1cccs1)c1cc(Cl)c2cccnc2c1O (stereo not given)	–	–	–	3.16µM	3.7µM	?
COc1ccc(Cl)cc1C(=O)Nc1cccc(-c2ccc3nncn3n2)c1	–	–	–	–	–	–
Cc1cc(C(=O)NN)c(Cl)cc1Cl	–	–	–	–	–	–
O=C(O)c1cccc2c1C(=O)c1ccc(N3CCN(Cc4ccc5c(c4)OCO5)CC3)cc1S2(=O)=O	·	–	·	·	·	·
Cc1nnc(NC(=O)c2cc3ccccc3o2)s1	67.3	–	25.0	–	–	–
CCN(CC)S(=O)(=O)c1ccc(N2CCCC2)c(NC(=O)Cc2c(F)cccc2Cl)c1	–	–	–	–	–	–
O=S(=O)(c1ccc(F)cc1)N1CCN(c2nc(-c3ccc(F)cc3)nc3cc(Cl)ccc23)CC1	–	·	–	·	·	·
O=C(c1sc(N2CCOCC2)nc1-c1ccccc1)N1CCCCC1	–	–[11.6 µM]	–	–	–	–
CC(C)N1CCC(=O)NC1=O	·	–	·	–	·	·
COc1ccnc(Oc2ccc(C)cc2)c1C#N	121	–	37	?	–	–
CNCCC=C1c2ccccc2C=Cc2ccccc21	·	–	·	?	·	·
O=c1[nH]c(C2CCN(S(=O)(=O)c3ccc(C(F)(F)F)cc3)CC2)nc2c1nnn2Cc1ccccc1	–	–	–	–	?	?
N#CCSc1nccc(/C=C/c2ccccc2)n1	40	–	42	?	–	?
CCOc1ccc(NS(=O)(=O)c2ccc(NC(=O)C3CC3)cc2)cc1	–	–	–	?	–	?
CCC(C)c1ccc(Nc2ncccc2C#N)cc1 (stereo not given)	69.3	–	38.3	–	–	–
O=C(Nc1ccc2snnc2c1)N1CCSCC1	–	–	–	–	–	–
COc1cc(C2Nc3cc(Cl)c(S(N)(=O)=O)cc3S(=O)(=O)N2)ccc1OCc1ccccc1 (stereo not given)	128	–	55	–	–	·
COCCNC(=O)c1cc(-c2ccc(OC)c(OC)c2)on1	–	–	20	–	–	–
COc1ccc2nc3cc(Cl)ccc3c(Nc3cc(C(C)C)c(O)cc3C)c2c1	27	16µM	–	11µM	0.021µM	0.066µM
SMILES	Shiga toxin inh	AMA1 RON2 block	CHX counter	HCV inh	Pf growth 48h	Pf growth 96h
O=S(=O)(c1ccc(SCc2c(F)cccc2Cl)nc1)N1CCCC1	·	–	·	·	·	·
COc1cc2c(cc1OC)n(CC(=O)NC1CCCCCC1)n1c(C)cc(=O)nc21	–	–	–	–	–	5.9µM
CCCNC(=O)C1(C)CCCN(Cc2c3ccccc3nn2C)C1 (stereo not given)	·	–	·	·	·	·
Cc1nn(C)c(C)c1/C=N/NC(=O)c1csc2ccccc12	–	–	18	–	–	–
OC[C@@H]1CN(Cc2cccnc2)C[C@H](n2cnc3c(NC4CCCC4)ncnc32)O1	·	–	·	·	·	·
Cc1ccc(C(=O)NC(=S)NCc2cccnc2)cc1C	–	–	–	–	?	9.28µM
